Experimental findings from PubChem BioAssay (NCI) are described below.

The structures appear in SMILES notation. The panel holds about 83,000 compounds, 20% with a hit somewhere; the sample as a whole holds those more often.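 Growth was measured after 48 h exposure to one concentration of compound in 96-well plates. Values under 10 count as active.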 Values without a mark were called inactive. The source made the active and inactive calls.

Some test systems named below: HCT-15 colon; HT29 colon; SNB-75 CNS; SNB-19 CNS; U251 CNS; PC-3 prostate; SK-MEL-5 melanoma; UACC-62 melanoma; LOX IMVI melanoma; SK-MEL-28 melanoma; SK-MEL-2 melanoma; EKVX NSCLC; SN12C renal; UO-31 renal; TK-10 renal; ACHN renal; CAKI-1 renal; CCRF-CEM leukemia; MOLT-4 leukemia; A498 renal.
What all share (test): NCI-60 one-dose screen, 48 h (100 = growth as untreated, 0 = no growth, -100 = all killed)
What all share (settings): 10 µM unless noted

As to `COc1ccc(-c2cc(-c3cc(OC)ccc3OC)nc(SCC(C)=O)c2C#N)cc1`, the growth in the assay on HCT-15 colon is 52.7%; in the assay with HT29 colon, 81.8%; in the assay with SNB-75 CNS it was 42.7%; with SNB-19 CNS it was 75.8%; in the assay with U251 CNS, 74.4%; in the assay on PC-3 prostate, 56.2%. Further, the growth in the assay with SK-MEL-5 melanoma was 65.7%; in the assay on UACC-62 melanoma it was 67.1%; with LOX IMVI melanoma, 57.9%; in the assay with SK-MEL-28 melanoma it was 68%; in the assay with SK-MEL-2 melanoma it was 78.6%; with EKVX NSCLC, 51.6%. The growth is 76.7% in the assay with SN12C renal; 41.1% in the assay on UO-31 renal; 101% in the assay with TK-10 renal; 56.5% with ACHN renal; 40.6% in the assay on CAKI-1 renal; 69.2% in the assay on CCRF-CEM leukemia. Further, the growth with MOLT-4 leukemia was 37.9%.

Consider `Nc1ccc(Br)cc1C(F)(F)F`, for which the growth was 106% in the assay on HCT-15 colon; 108% with HT29 colon; 109% in the assay with SNB-75 CNS; 104% with SNB-19 CNS; 109% with U251 CNS; 105% in the assay on PC-3 prostate. Moreover, the growth with SK-MEL-5 melanoma is 103%; in the assay on UACC-62 melanoma, 108%; with LOX IMVI melanoma it was 99.2%; in the assay with SK-MEL-28 melanoma it was 121%; in the assay on SK-MEL-2 melanoma, 104%; in the assay on EKVX NSCLC, 109%. In addition, the growth is 99.8% in the assay on SN12C renal; 88.1% in the assay with UO-31 renal; 108% in the assay with TK-10 renal; 96.5% in the assay with ACHN renal; 104% in the assay on CAKI-1 renal; 107% in the assay with A498 renal. The figures for the growth in the assay with CCRF-CEM leukemia and with MOLT-4 leukemia were 101% and 108%, respectively.

On to `Cn1cc(-c2nonc2-c2c[nH]c3ccccc23)c2cc(Br)ccc21`, for which the growth with HCT-15 colon was 18.5%; in the assay on HT29 colon, 8.18% (active); with SNB-75 CNS it was 46.3%; in the assay with SNB-19 CNS, 49.7%; in the assay on U251 CNS, 29.8%; in the assay with PC-3 prostate it was 41.7%. In addition, the growth with SK-MEL-5 melanoma is 48%; with UACC-62 melanoma, 34.2%; with LOX IMVI melanoma, 19%; in the assay with SK-MEL-28 melanoma, 60.8%; with SK-MEL-2 melanoma it was 41%; with EKVX NSCLC it was 33.6%. Further, the growth with SN12C renal was 55%; in the assay with UO-31 renal, 36.8%; in the assay with TK-10 renal it was 53.3%; in the assay on ACHN renal, 40.3%; in the assay with CAKI-1 renal, 26.3%; in the assay with CCRF-CEM leukemia, 31%. Further, the growth in the assay with MOLT-4 leukemia was 17.8%.

Consider `COC(=O)[C@@]12CC=C(C)[C@]3(C[C@H](c4ccoc4)OC3=O)[C@H]1C=C[C@@H](O)[C@@]2(O)C(=O)OC`, for which the growth in the assay with HCT-15 colon was 108%; with HT29 colon, 84.7%; in the assay on SNB-75 CNS it was 88.9%; in the assay on SNB-19 CNS it was 105%; in the assay on U251 CNS, 97.9%; in the assay with PC-3 prostate, 95.6%. Besides, the growth with SK-MEL-5 melanoma is 107%; with UACC-62 melanoma, 92.8%; in the assay on LOX IMVI melanoma it was 97.5%; in the assay with SK-MEL-28 melanoma, 105%; in the assay with SK-MEL-2 melanoma, 84.6%; in the assay with EKVX NSCLC it was 94.7%. Further, the growth with SN12C renal was 104%; in the assay with UO-31 renal it was 82.7%; in the assay on TK-10 renal, 80.3%; in the assay on ACHN renal, 105%; with CAKI-1 renal, 85.1%; with CCRF-CEM leukemia it was 111%. For the same molecule, the growth in the assay with MOLT-4 leukemia is 106%.

For the molecule `O=C(/C=C/C12c3ccccc3C(c3ccccc31)C1C(=O)NC(=O)C12)c1ccc(I)cc1` (stereo not drawn), the growth is 39.7% with HCT-15 colon; 29.6% in the assay with HT29 colon; 63.6% in the assay with SNB-75 CNS; 63.4% with SNB-19 CNS; 34.5% in the assay on U251 CNS; 34.5% in the assay with PC-3 prostate. Besides, the growth is 69.5% with SK-MEL-5 melanoma; 51.9% with UACC-62 melanoma; 37.8% with LOX IMVI melanoma; 64% in the assay on SK-MEL-28 melanoma; 56.7% in the assay on SK-MEL-2 melanoma; 66.1% in the assay on EKVX NSCLC. For the same molecule, the growth with SN12C renal is 50.9%; in the assay on UO-31 renal, 46.2%; in the assay with TK-10 renal, 66.7%; in the assay with ACHN renal, 67.6%; with CAKI-1 renal it was 60.4%; in the assay with A498 renal it was 56.1%. In addition, the values for the growth with CCRF-CEM leukemia and with MOLT-4 leukemia were 1.53% (active) and 6.91% (active), respectively.

Consider `COc1cccc(CNc2c3ccccc3nc3ccccc23)c1OC`, for which the growth in the assay with HCT-15 colon is 19.8%; with HT29 colon, 14.4%; with SNB-75 CNS, 68%; with SNB-19 CNS, 35.5%; in the assay on U251 CNS it was 34.5%; in the assay on PC-3 prostate, 37.6%. Also, the growth with SK-MEL-5 melanoma was 55.8%; with UACC-62 melanoma, 51.3%; with LOX IMVI melanoma, 13%; in the assay with SK-MEL-28 melanoma it was 66.1%; with SK-MEL-2 melanoma it was 79.2%; with EKVX NSCLC, 36.3%. In addition, the growth in the assay with UO-31 renal was 25.2%; in the assay with TK-10 renal, 59.5%; in the assay on ACHN renal, 21.1%; in the assay on CAKI-1 renal it was 33.7%; in the assay on CCRF-CEM leukemia it was 39.5%; in the assay on MOLT-4 leukemia, 17.9%.

As to `CC1SC(c2ccccc2O)N(NC(=O)CCC(=O)c2nc3ncccc3[nH]2)C1=O` (stereo not drawn), the growth was 103% in the assay with HCT-15 colon; 105% with HT29 colon; 83.8% in the assay on SNB-75 CNS; 101% with SNB-19 CNS; 97.3% in the assay on U251 CNS; 92.3% in the assay with PC-3 prostate. Also, the growth in the assay with SK-MEL-5 melanoma was 95.1%; with LOX IMVI melanoma, 84.8%; in the assay on SK-MEL-28 melanoma, 113%; in the assay on SK-MEL-2 melanoma, 95.8%; in the assay with EKVX NSCLC, 85.7%; in the assay with SN12C renal it was 101%. Further, the growth in the assay on UO-31 renal is 66.9%; in the assay on TK-10 renal it was 103%; in the assay with ACHN renal, 97.4%; with CAKI-1 renal, 80.3%; in the assay on A498 renal, 90.6%; with CCRF-CEM leukemia, 116%. For the same molecule, the growth with MOLT-4 leukemia was 123%.

As to `CCCC(=O)NC(c1ccc2c(c1)OCO2)c1cc(Cl)c2cccnc2c1O` (stereo not drawn), the growth in the assay on HCT-15 colon was 30.9%; in the assay on HT29 colon, 21.2%; in the assay with SNB-75 CNS, 6.73% (active); with SNB-19 CNS, 23.7%; with U251 CNS, 17.3%; in the assay with PC-3 prostate, 34.5%. Further, the growth was 37.5% with SK-MEL-5 melanoma; 11% in the assay on UACC-62 melanoma; 23.4% in the assay with LOX IMVI melanoma; 46.1% in the assay with SK-MEL-28 melanoma; 58.7% in the assay with SK-MEL-2 melanoma; 30.1% with EKVX NSCLC. The growth is -8.37% (active) with UO-31 renal; 37.6% with TK-10 renal; 18.1% in the assay with ACHN renal; 18.1% in the assay on CAKI-1 renal; 43.6% in the assay on A498 renal; 13.2% with CCRF-CEM leukemia. In addition, in the assay with MOLT-4 leukemia, the growth is 16.6%.
